Test results from PubChem BioAssay (NCI).
Compounds without any hit were thinned out: in the full panel of roughly 79,000, 15% have a hit. Calls of active or inactive are those of the source. No stated cut-off is given here; in the data, active means growth inhibition above about 70%; inactive means the rest.

How the values were obtained:
[1] = NCI Yeast Anticancer Drug Screen. Data for the rad50 strain (AID 155);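 further: 0% = growth of vehicle-only cultures of the same strain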; conditions: S. cerevisiae rad50 strain growth inhibition; at 50.0 µM; hits give high values
Procedure, shortened: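 Inhibition values express reduced yeast growth in compound-treated cultures relative to vehicle-treated controls.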

[2] = NCI Yeast Anticancer Drug Screen. Data for the mec2-1 strain (AID 157); conditions: S. cerevisiae mec2-1 strain, at 50.0 µM, hits give high values
Procedure, shortened: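 Test agents were screened against the mec2-1 yeast strain, with defined DNA repair or cell cycle alteration. Growth was scored as inhibition against vehicle-only controls.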

[3] = NCI Yeast Anticancer Drug Screen. Data for the sgs1 mgt1 strain (AID 161);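 further: 0% = growth of cultures given vehicle only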; conditions: S. cerevisiae sgs1 mgt1 strain, at 50.0 µM, hits give high values
Procedure, shortened: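 Inhibition of yeast growth, normalised to vehicle-treated controls, is reported for a strain bearing genetic alterations in DNA damage repair.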

[4] = NCI Yeast Anticancer Drug Screen. Data for the cln2 rad14 strain (AID 165);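 further: 0% = growth equal to vehicle treated cultures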; conditions: S. cerevisiae cln2 rad14 strain, at 50.0 µM, hits give high values
Procedure, shortened: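 Growth of compound-exposed yeast (cln2 rad14 genotype) measured and expressed as inhibition relative to vehicle.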

[5] = NCI Yeast Anticancer Drug Screen. Data for the bub3 strain (AID 167); conditions: S. cerevisiae bub3 mutant strain, at 50.0 µM, hits give high values
Procedure, shortened: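 Steps: expose the mutant yeast strain to compound; grow alongside vehicle-treated cultures; measure growth; express inhibition against the vehicle cultures.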

[6] = NCI Yeast Anticancer Drug Screen. Data for the mlh1 rad18 strain (AID 175); conditions: S. cerevisiae mlh1 rad18 strain growth inhibition; at 50.0 µM; hits give high values
Procedure, shortened: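 In this whole-cell yeast screen, a strain with altered DNA damage repair is challenged with compound, and its growth is measured against matched vehicle-treated controls.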

Measured: growth inhibition

O=NN(C(=O)NCCCl)c1[nH]c(=O)ncc1I
inactive: [1] -8.65% | [2] -9.7% | [3] -13.9% | [4] -25.2% | [5] 3.05% | [6] -6.1%

COc1ccccc1C(C)C
inactive: [1] -11.1% | [2] -3.8% | [3] -0.85% | [4] -21.8% | [5] -6.45% | [6] -16.2%

CC1CCS(=O)(=O)C1 (stereo unspecified)
inactive: [1] -12.8% | [2] -23.1% | [3] -35.9% | [4] 6.8% | [5] -8.4% | [6] -10.1%

O=c1ccc(=O)n(-c2ccc(Cl)cc2)[nH]1
inactive: [1] -8.1% | [2] -21.8% | [3] -12.7% | [4] 23.4% | [5] -6% | [6] -9.9%

Cn1c2ccccc2n2c(=O)c3c(c(C#N)c12)CCCC3
inactive: [1] -31.1% | [2] -35.2% | [3] -3.1% | [4] -0.35% | [5] -20.6% | [6] -21.7%

C/C=C/C=N/N(C(=O)c1cc([N+](=O)[O-])cc([N+](=O)[O-])c1)C1=NC(c2ccccc2)C(c2ccccc2)=NN1 (stereo unspecified)
inactive: [1] 41.9% | [2] 24.4% | [3] 13% | [4] 41.1% | [5] 15.3% | [6] 26.3%

COc1ccccc1C(=O)Nc1c(C)cccc1Cl
inactive: [1] -0.45% | [2] -25.9% | [3] -0.8% | [4] 0.4% | [5] -10% | [6] 7%

C=CCc1ccc(OC(=O)Nc2ccccc2)c(OC)c1
inactive: [1] 55.9% | [2] 25.2% | [3] 31.4% | [4] 13.9% | [5] 33.5% | [6] 23.4%

CCOC(=O)c1cccc(NC(=O)CCl)c1
inactive: [1] 43.2% | [2] 30.1% | [3] 37.6% | [4] 26% | [5] 39.9% | [6] 49.5%

Cc1ccc(S(=O)(=O)N/N=C/C(C)C)cc1
inactive: [1] 14.2% | [2] -15.6% | [3] 4.75% | [4] 17.8% | [5] -14.8% | [6] 24.2%

COc1cc(C)cc2c(-c3c(O)cc(O)c4c3CC(C)N[C@H]4C)cc(-c3cc(-c4c(O)cc(O)c5c4CC(C)N[C@H]5C)c4cc(C)cc(OC)c4c3O)c(O)c12 (stereo partly specified)
inactive: [1] 15.2% | [2] -20.4% | [3] 7.9% | [4] 18.9% | [5] -13.9% | [6] 16.5%

C=CCn1c(=O)n(CC=C)c(=O)n(CC=C)c1=O
inactive: [1] 7.4% | [2] 14.3% | [3] -5.35% | [4] -26.6% | [5] -10.3% | [6] -10.8%

CC1=CC(N)C2CC1C2(C)C (stereo unspecified)
inactive: [1] -9.3% | [2] -17.1% | [3] -29.1% | [4] -37.6% | [5] -2.2% | [6] -1.65%

COC(=O)C1=C(C)NC(C)=C(C(=O)OC)C1c1cccc(N=O)c1
inactive: [1] 9.85% | [2] 6.5% | [3] 13.3% | [4] 4.4% | [5] 26.6%
active: [6] 78.2%

CCCCCCCCNC=O
inactive: [1] 26.1% | [2] 11.1% | [3] 9.45% | [4] 1.1% | [5] 13.1% | [6] 20.8%

O=C1c2ccccc2C(=O)N1CCc1ccccn1
inactive: [1] 5.5% | [2] -6% | [3] 3.95% | [4] -27.1% | [5] -0.45% | [6] -22.9%

C1CSCCSCCCSC2CCCCC2SC1 (stereo unspecified)
inactive: [1] 22.1% | [2] -0.3% | [3] -8.35% | [4] 17.4% | [5] 5% | [6] 2.15%

C/C(=N\N(C)C)c1sc(-n2nc(-c3ccccc3)cc2-c2ccccc2)nc1C
inactive: [1] 10.7% | [2] -10.2% | [3] 17.6% | [4] -8% | [5] 11% | [6] 8.75%

CCOCCOC(=O)C1CCC(=O)N1CN(C(C)=O)c1cc(OC)ccc1OC (stereo unspecified)
inactive: [1] -17.9% | [2] -3.6% | [3] -30.9% | [4] 6.1% | [5] -0.5% | [6] -39.5%

CC(=O)N(C)c1cccc2cccc(S(=O)(=O)O)c12
inactive: [1] -18.2% | [2] -19.1% | [3] -17.1% | [4] -59.2% | [5] -2.05% | [6] -15.3%

CC(=O)OCCOC(=O)Nc1cccc2ccccc12
inactive: [1] -9.85% | [2] -7.9% | [3] -1.3% | [4] 30.9% | [5] 2.65% | [6] -0.6%

N#Cc1n[nH]n(C2CCCCC2)c1=O
inactive: [1] -29.4% | [2] -12.8% | [3] -13.3% | [4] -0.3% | [5] -20.1% | [6] -14.2%

CCOC(=O)C(CN1CCN(CC(NC=O)(C(=O)OCC)C(=O)OCC)CC1)(NC=O)C(=O)OCC
inactive: [1] -17.1% | [2] -28.3% | [3] -11.9% | [4] -0.5% | [5] 1.15% | [6] -30.1%

O=C(C1OC1c1cccc([N+](=O)[O-])c1)C12CC3CC(CC(C3)C1)C2 (stereo unspecified)
inactive: [1] 12.5% | [2] 32% | [3] 37.2% | [4] 17.1% | [5] 53% | [6] 54.5%

CC(=O)C1=C(O)C(Cc2ccccc2)NC1=O (stereo unspecified)
inactive: [1] 11.9% | [2] -0.2% | [3] 1.95% | [4] -37.1% | [5] -18.4% | [6] 10.7%

CCOC(=O)CN(c1c(C)cc(C)c(N(CC(=O)OCC)S(=O)(=O)c2ccccc2)c1C)S(=O)(=O)c1ccccc1
inactive: [1] 40.5% | [2] 8.95% | [3] 24.8% | [4] -9.2% | [5] 4.5% | [6] 19.9%

c1ccc2c(c1)CC1C3c4ccccc4C(c4ccccc43)C1C2 (stereo unspecified)
inactive: [1] -12.1% | [2] 3.1% | [3] -8.95% | [4] 8.35% | [5] -16.2% | [6] -25.1%

Nc1c(Cl)cc2c(c1Br)Cc1cc(F)ccc1-2
inactive: [1] -0.15% | [2] 2.15% | [3] -3.55% | [4] -0.05% | [5] 14.8% | [6] -9.65%

Nc1nc(N)c(-c2ccc(Cl)cc2)c(CCC(=O)Nc2cccc(C(F)(F)F)c2)n1
inactive: [1] -25.2% | [2] -3.55% | [3] -30% | [4] -0.25% | [5] -17.1% | [6] -21.1%

[O-][n+]1c(CN2CCCCC2)nc2cccc3c2c1-c1ccccc1-3
inactive: [1] 33.4% | [2] 12.3% | [3] -3.5% | [4] -8.55% | [5] 20.6% | [6] 13.1%

CCOC(=O)CCN(CCC(=O)OCC)Cc1cc(Cl)c2cccnc2c1O
active: [1] 99.1% | [2] 98.6% | [3] 99% | [4] 98.5% | [5] 99.3% | [6] 97.8%

CCCCCCO/N=C\c1c2c(O)c3c(O)c(C)c4c(c3c1O)C(=O)C(C)(O/C=C\C(OC)C(C)C(OC(C)=O)C(C)C(O)C(C)C(O)C(C)/C=C\C=C(\C)C(=O)N2)O4 (stereo unspecified)
inactive: [1] 25.2% | [2] 63.4% | [3] 36.6% | [4] 54% | [5] 26.2% | [6] 53.9%

N#C/C(=C\N1CCNC1=S)C(=O)c1ccc2ccccc2c1
inactive: [1] 23.1% | [2] 1.75% | [3] -1.7% | [4] 0.55% | [5] 14.7% | [6] 11.6%

CC1=NN(C(=O)c2cccnc2)C(=O)C1N=Nc1ccc(S(=O)(=O)Nc2ccccn2)cc1 (stereo unspecified)
inactive: [1] 25.6% | [2] -8.75% | [3] 4.75% | [4] 11.4% | [5] -1.6% | [6] 1.8%

CN(C(=O)c1ccc(Cl)c(Cl)c1)C(c1ccco1)P(=O)(c1ccccc1)c1ccccc1 (stereo unspecified)
inactive: [1] 54% | [2] 46.2% | [4] 17.2% | [5] 50.4% | [6] 45.9%
active: [3] 78.4%

Cc1nc2nn[nH]n2c(=O)c1CCO
inactive: [1] 13.2% | [2] 0.15% | [3] 16.2% | [4] 14.2% | [5] -6.95% | [6] -51.6%

O=[N+]([O-])c1ccc(-n2cnc3c(Cl)ncnc32)cc1
inactive: [1] 1.2% | [2] 35.9% | [3] 14.6% | [4] -0.55% | [5] 28.4% | [6] 0.6%

OC(COc1cccc(C(F)(F)F)c1)CN1CCN(c2ccccc2)CC1 (stereo unspecified)
active: [1] 83.7% | [2] 83% | [3] 93.5% | [4] 86.7% | [5] 75.4% | [6] 87.3%

C[N+]1=CN(c2ccc(Cl)cc2)Cc2cc(Cl)ccc21
inactive: [1] 31.1% | [2] -12.1% | [3] 25.6% | [4] 13.4% | [5] 40.1% | [6] 34%

COc1cc(C(C)Cl)ccc1OC(=O)c1ccccc1 (stereo unspecified)
inactive: [1] 10.8% | [2] -5% | [3] 3.95% | [4] -10.2% | [5] 12.2% | [6] 4.5%

Cc1ccc(C(=O)/C=C/c2ccc(N(C)C)cc2)cc1
inactive: [1] 38.8% | [2] 1.95% | [3] 34.8% | [4] 30.9% | [5] 29.4% | [6] 43.8%
